# Laboratory results as given in the supplement of paper PMC10941209.
# Test system: HFF
# Assay: cell viability relative to DMSO control; higher = less cytotoxic
# Conditions: 1 µM; 72 h
# Method: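 Single-dose cytotoxicity screen of the MMV Pandemic Response Box at 1 uM on human foreskin fibroblasts (HFF), 72 h at 37 C. Viability measured by MTT (OD 550 nm) and normalised to the DMSO control (% survival).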
row,SMILES,cell viability [%]
1,CCNC(=O)Nc1cc2c(-c3ccnc(C)c3)ccc(CNC(=O)OC)c2cn1,62.7
2,CCc1oc2ccccc2c1C(=O)c1ccc(O)cc1,71.1
3,O=C1NC(=O)C(Br)=C1Br,63.1
4,CC(=O)Nc1cc(NS(=O)(=O)c2ccc(Cl)cc2)cc2c(Cl)[nH]nc12,67.2
5,Cc1c[nH]c(=O)nc1NCc1ccccc1,66.7
6,NC(=O)C(c1ccccc1)(c1ccccc1)[C@H]1CCCN(CCc2ccc3c(c2)CCO3)C1,64
7,CC(C)(C)c1ccc(C(=O)NC(=O)N2CCCc3ccccc32)cc1,63.5
8,Cc1[nH]c2ccccc2c1CCNCc1ccc(/C=C/C(=O)NO)cc1,19
9,CCCC(=O)OCCc1ccccc1,65.3
10,NC1C2CC3CC(C2)CC1C3 (centres undefined),66.1
11,COc1ccc2cc3[n+](cc2c1OCCN(CCn1cncn1)Cc1ccc(F)cc1F)CCc1cc2c(cc1-3)OCO2,61.3
12,O=C(Nc1nnc(-c2ccc(Cl)cc2)o1)c1nc2ccccc2s1,65.8
13,CC(C)(C)NC(=O)N[C@H](C(=O)N1C[C@H]2[C@@H]([C@H]1C(=O)NC(CC1CCC1)C(=O)C(N)=O)C2(C)C)C(C)(C)C (some centres undefined),63.4
14,Nc1nc(-c2ccccc2)nc2c1ncn2[C@@H]1O[C@H](COS(=O)(=O)NC(=O)c2ccccc2O)[C@@H](O)[C@H]1O,72.2
15,CC(C)(C)OC(=O)NCc1ccc(C(=O)N[C@H]2CCOC2=O)cc1,65.7
16,CC(=N)N1CC[C@H](SC2=C(C(=O)O)N3C(=O)[C@@H]([C@@H](C)O)[C@H]3C2)C1,63.8
17,O=C1C=C(c2ccccc2)S(=O)(=O)c2ccccc21,67.5
18,CCCCCOc1ccc(/C=C2\Oc3c(ccc(O)c3O)C2=O)c(O)c1,69.6
19,CC[C@@]1(O)C(=O)OCc2c1cc1n(c2=O)Cc2cc3c([N+](=O)[O-])cccc3nc2-1,53.1
